Experimental data published in the supplement of paper PMC10981050.
“And” between values parts separate entries of the source, which are not always exact repeats. Equal entries are not always repeated. Structures can show the parent of a compound that is named as a salt.

Key:
Assay in all cases: cell viability relative to vehicle control; higher = less cytotoxic
Conditions in all cases: 10 µM
K562 = tested on: K562
Method in brief: (§1)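 CRISPR-edited mutant clones and isogenic wild-type clones from four leukaemia lines were screened against Selleck bioactive, kinase and epigenetic probe libraries, with identity-inconsistent compounds excluded. Each compound was acoustically dispensed at a single 10 µM dose into 384-well plates holding 2000 cells in 50 µL medium per well. After 48 h the supernatant was removed and CellTiter-Glo luminescence was read. Viability was expressed as percent of the on-plate vehicle control and analysed in Genedata Screener.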

MARIMO = tested on: MARIMO
Method in brief: as §1

MOLM14 = tested on: MOLM14
Method in brief: as §1

OCI-AML2 = tested on: OCI-AML2
Method in brief: as §1

Structure (SMILES) | cell viability (K562; SRSF2 genotype: SRSF2 P95H/wt) | cell viability (K562; SRSF2 genotype: SRSF2 wt/wt) [%] | cell viability (MARIMO; SRSF2 genotype: SRSF2 P95H/wt) [%] | cell viability (MARIMO; SRSF2 genotype: SRSF2 wt/wt) [%] | cell viability (MOLM14; SRSF2 genotype: SRSF2 P95H/wt) [%] | cell viability (MOLM14; SRSF2 genotype: SRSF2 wt/wt) [%] | cell viability (OCI-AML2; SRSF2 genotype: P95H/wt) [%] | cell viability (OCI-AML2; SRSF2 genotype: wt/wt) [%]
C=C(C)[C@@H]1CC[C@]2(C(=O)O)CC[C@]3(C)[C@H](CC[C@@H]4[C@@]5(C)CC[C@H](O)C(C)(C)[C@@H]5CC[C@]43C)[C@@H]12 [Betulinic acid] | 72% and 77.2% | 80.1 | 82.3 | 51.4 | 86.7 | 89.3 | 61.9 | 65
CC(C)=CC[C@@H](O)C1=CC(=O)c2c(O)ccc(O)c2C1=O [Shikonin] | 1.68% and 0.52% | 0.87 | 0.3 | 0.35 | 0.44 | 0.28 | 0.19 | 0.25
CCc1c(O)cc(O)c(C(=O)c2ccc(OCCN3CCOCC3)c(OC)c2)c1CC(=O)N(CCOC)CCOC | 20.4% and 29.7% | 25.7 | 29.3 | 25.4 | 2.57 | 2.85 | 19.3 | 21.8
O=C(Nc1ccc(S(=O)(=O)Nc2ccccc2Cl)c(Cl)c1)c1ccccn1 | 98.1% and 99% | 99.7 | 95.6 | 101 | 97.6 | 98.3 | 103 | 104
CCC1(c2c[nH]cn2)Cc2ccccc2C1 [Atipamezole hydrochloride] | 90.5% and 99.4% | 104 | 92.4 | 99.1 | 96.2 | 99.7 | 98.5 | 95.2
CCC1=C(C)CN(C(=O)NCCc2ccc(S(=O)(=O)NC(=O)N[C@H]3CC[C@H](C)CC3)cc2)C1=O [Glimepiride] | 101% and 82.6% | 93.7 | 91.7 | 116 | 94.6 | 92.4 | 97.3 | 105
O=C(Cc1ccccc1)Nc1nnc(CCSCCc2nnc(NC(=O)Cc3ccccc3)s2)s1 | 81.3% and 83.7% | 88.7 | 75.9 | 72.4 | 82.9 | 91.2 | 68.5 | 78.7
CC(C)C[C@H](NC(=O)[C@H](Cc1ccccc1)NC(=O)c1cnccn1)B(O)O [Bortezomib (Velcade)] | 1.99% and 2.21% | 1.46 | 0.39 | 0.93 | 0.29 | 0.31 | 0.19 | 0.25
Nc1cccc2c1CN(C1CCC(=O)NC1=O)C2=O (stereo not drawn) [Lenalidomide (CC-5013)] | 98.2% and 96.6% | 94.8 | 97.1 | 101 | 91.3 | 93.5 | 118 | 113
OC[C@H]1NC[C@H](O)[C@@H](O)[C@@H]1O [1-Deoxynojirimycin] | 103% and 98.1% | 94.5 | 103 | 107 | 97.8 | 106 | 96.4 | 108
C[N+]1(C)CCCC1C(=O)[O-] (stereo not drawn) [Stachydrine] | 99.9% and 99.1% | 105 | 97.3 | 100 | 99.6 | 104 | 106 | 102
C=C[C@]1(C)C[C@@H](OC(=O)CSCCN(CC)CC)[C@]2(C)[C@H](C)CC[C@]3(CCC(=O)[C@H]32)[C@@H](C)[C@@H]1O [Tiamulin] | 83.5% and 81.7% | 90.1 | 75.6 | 92.8 | 84 | 87.9 | 86.1 | 79.5
C=C1C(=O)O[C@H]2[C@H]1CCC(C)=C1CC[C@@](C)(O)[C@@H]12 [Micheliolide] | 28.9% and 41.7% | 64.4 | 15.9 | 19.8 | 7.9 | 7.02 | 5.22 | 11.1
CC(C)(C)c1[nH]cnc1/C=c1\[nH]c(=O)/c(=C/c2ccccc2)[nH]c1=O [NPI-2358 (Plinabulin)] | 10.3% and 31% | 31.4 | 7.45 | 11 | 1.68 | 1.52 | 2.13 | 5.45
CC1(C)C[C@@H]1C(=O)N/C(=C\CCCCSC[C@H](N)C(=O)O)C(=O)O [Cilastatin] | 104% and 93.4% | 105 | 97 | 100 | 104 | 103 | 102 | 110
CC(C)=CCC[C@](C)(O)[C@H]1CC[C@]2(C)[C@@H]1[C@H](O)C[C@@H]1[C@@]3(C)CC[C@H](O)C(C)(C)[C@@H]3[C@@H](O)C[C@]12C [(20S)-Protopanaxatriol] | 90.2% and 89.5% | 101 | 96.1 | 105 | 106 | 106 | 107 | 101
CCC[C@H](NC(=O)[C@@H]1[C@H]2CCC[C@H]2CN1C(=O)[C@@H](NC(=O)[C@@H](NC(=O)c1cnccn1)C1CCCCC1)C(C)(C)C)C(=O)C(=O)NC1CC1 [Telaprevir (VX-950)] | 87.5% and 92% | 80.2 | 68.6 | 86.1 | 89.5 | 99.2 | 85.9 | 98.7
CN1CCN(CCCNc2ncc(Cl)c(-c3cc4c(C(=O)NC5CC5)cccc4s3)n2)CC1 | 97.4% and 98.7% | 93.2 | 81.4 | 85.8 | 58.8 | 79.9 | 68.8 | 72.7
COc1cc(/C=C/C(=O)O)ccc1O [Fumalic acid (Ferulic acid)] | 98.4% and 103% | 100 | 92.1 | 105 | 103 | 101 | 92.9 | 105
Cc1cc(/C=C/C#N)cc(C)c1Nc1ccnc(Nc2ccc(C#N)cc2)n1 [Rilpivirine] | 35.2% and 46.8% | 50.1 | 61.8 | 59.8 | 49.6 | 43.9 | 44.2 | 48
COc1cccc(OC)c1C(=O)OCc1cc(O)ccc1O[C@@H]1O[C@H](CO)[C@@H](O)[C@H](O)[C@H]1O [Curculigoside] | 101% and 106% | 106 | 110 | 104 | 105 | 105 | 115 | 109

Structure (SMILES) | cell viability (K562; SRSF2 genotype: SRSF2 P95H/wt) | cell viability (K562; SRSF2 genotype: SRSF2 wt/wt) [%] | cell viability (MARIMO; SRSF2 genotype: SRSF2 P95H/wt) [%] | cell viability (MARIMO; SRSF2 genotype: SRSF2 wt/wt) [%] | cell viability (MOLM14; SRSF2 genotype: SRSF2 P95H/wt) [%] | cell viability (MOLM14; SRSF2 genotype: SRSF2 wt/wt) [%] | cell viability (OCI-AML2; SRSF2 genotype: P95H/wt) [%] | cell viability (OCI-AML2; SRSF2 genotype: wt/wt) [%]
CC1(C)C=Cc2c(ccc3c2OC[C@@H](c2ccc(O)cc2O)C3)O1 [Glabridin] | 77.9% and 80.4% | 76.9 | 87.5 | 92.5 | 87.2 | 94.4 | 93.6 | 89.4
CN1CCN(Cc2ccc(NC(=O)Cc3ccc(Oc4cc(NC(=O)C5CC5)ncn4)cc3)cc2C(F)(F)F)CC1 | 30.9% and 36.5% | 23.8 | 4.48 | 2.16 | 1.39 | 0.45 | 1 | 5.81
O=C(O)COCCN1CCN([C@H](c2ccccc2)c2ccc(Cl)cc2)CC1 [Levocetirizine Dihydrochloride] | 99% and 88.4% | 101 | 93.2 | 107 | 92.4 | 99.3 | 91.7 | 103
OC[C@@H](O)[C@@H](O)[C@H](O)[C@H](O)CO [D-Mannitol (Osmitrol)] | 98% and 97.7% | 106 | 107 | 116 | 107 | 109 | 97 | 100
Cc1onc(-c2c(Cl)cccc2Cl)c1C(=O)N[C@@H]1C(=O)N2[C@@H]1SC(C)(C)[C@@H]2C(=O)O [Dicloxacillin Sodium] | 99.5% and 95% | 101 | 101 | 103 | 98.7 | 98.3 | 93 | 109
Cc1nc(-c2ccc(OCC(C)C)c(C#N)c2)sc1C(=O)O [Febuxostat (Uloric)] | 93.4% and 98.2% | 100 | 102 | 111 | 107 | 105 | 119 | 123
O=CC(O)C(O)C(O)C(O)COC1OC(COC2OC(CO)C(O)C(O)C2O)C(O)C(O)C1O (stereo not drawn) [Manninotriose] | 112% and 107% | 110 | 97.8 | 97.1 | 103 | 104 | 108 | 104
O=C1N=C(O)NC1(c1ccccc1)c1ccccc1 [Phenytoin sodium (Dilantin)] | 98% and 104% | 96.8 | 104 | 103 | 97.7 | 102 | 103 | 94
CC[C@@H]([C@H](C)O)n1ncn(-c2ccc(N3CCN(c4ccc(OC[C@@H]5CO[C@@](Cn6cncn6)(c6ccc(F)cc6F)C5)cc4)CC3)cc2)c1=O [Posaconazole] | 55.7% and 75.6% | 87 | 55.6 | 59 | 62.2 | 85.5 | 18.1 | 23.9
CCCCC[C@](C)(O)/C=C/[C@@H]1[C@@H](C/C=C\CCCC(=O)O)[C@@H](O)C[C@H]1O [Carboprost] | 110% and 101% | 102 | 97.5 | 91.1 | 78.8 | 99.7 | 90.3 | 90.1
CCOC(=O)C1=C[C@@H](OC(CC)CC)[C@H](NC(C)=O)[C@@H](N)C1 [Oseltamivir Phosphate] | 103% and 105% | 104 | 102 | 106 | 110 | 109 | 110 | 104
C[C@H](CCC(=O)NCC(=O)O)[C@H]1CC[C@H]2[C@@H]3[C@H](O)C[C@@H]4C[C@H](O)CC[C@]4(C)[C@H]3C[C@H](O)[C@]12C [Glycocholic acid] | 107% and 108% | 109 | 106 | 102 | 100 | 109 | 117 | 98
CC(C)c1cc(-c2ccc(F)c3ccccc23)nc(N)n1 | 95.5% and 96.7% | 94.9 | 89.5 | 98.3 | 93.1 | 97.9 | 89.7 | 101
N#Cc1ccc([C@H]2CCc3cncn32)c(F)c1 | 103% and 100% | 88.2 | 100 | 113 | 99.5 | 101 | 95.9 | 94.6
CC(C)NC[C@H](O)COc1ccc(CCOCC2CC2)cc1 [Levobetaxolol HCl] | 91.7% and 81.4% | 83 | 83 | 90.6 | 89.1 | 91.8 | 79.4 | 98.4
CN[C@H]1C(=O)N[C@@H]2Cc3ccc(cc3)Oc3cc4cc(c3O[C@@H]3O[C@H](C(=O)O)[C@@H](O)[C@H](O)[C@H]3NC(=O)CCCCCCCCC(C)C)Oc3ccc(cc3Cl)[C@@H](O)[C@@H]3NC(=O)[C@H](NC(=O)[C@@H]4NC(=O)[C@@H](NC2=O)c2cc(cc(O)c2Cl)Oc2cc1ccc2O)c1ccc(O)c(c1)-c1c(O[C@H]2O[C@H](CO)[C@@H](O)[C@H](O)[C@@H]2O)cc(O)cc1[C@@H](C(=O)NCCCN(C)C)NC3=O [Dalbavancin] | 97.1% and 89.6% | 94.9 | 95.8 | 103 | 96.6 | 97.9 | 86.5 | 106
OC1COC(O)C(O)C1O (stereo not drawn) [L(+)-Arabinose] | 102% and 92.9% | 96.7 | 108 | 112 | 95.5 | 101 | 87.3 | 113
CC(C)=CCC[C@](C)(O[C@@H]1O[C@H](CO[C@@H]2O[C@H](CO)[C@@H](O)[C@H](O)[C@H]2O)[C@@H](O)[C@H](O)[C@H]1O)[C@H]1CC[C@]2(C)[C@@H]1[C@H](O)C[C@@H]1[C@@]3(C)CC[C@H](O[C@@H]4O[C@H](CO)[C@@H](O)[C@H](O)[C@H]4O[C@@H]4O[C@H](CO)[C@@H](O)[C@H](O)[C@H]4O)C(C)(C)[C@@H]3CC[C@]12C [Ginsenoside Rb1] | 103% and 102% | 105 | 103 | 112 | 103 | 102 | 101 | 111
Nc1nc(NCCc2ccc(O)cc2)nc2nc(-c3ccco3)nn12 | 92.4% and 100% | 94.8 | 102 | 110 | 94.4 | 104 | 97 | 104
O=C(Nc1cc(Cl)cc(Cl)c1O)c1c(O)c(Cl)cc(Cl)c1Cl [Oxyclozanide] | 96% and 91.7% | 97.8 | 97.2 | 108 | 99.1 | 103 | 102 | 99.9
